About 83,000 compounds went through this panel and 20% of them were active in at least one assay; those are over-represented in the sample as a whole.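 The endpoint reported here, percent growth, reads 100 for growth as untreated, 0 for no net growth and -100 for all cells dead.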 A number with no mark means an inactive call. The source made the active and inactive calls. The calls were made as follows: active = growth percent below 10; inactive = the rest.

The subject of this assay is NCI-H460 lung. Kind of assay: NCI-60 one-dose screen, 48 h (100 = growth as untreated, 0 = no growth, -100 = all killed). To be noted: 10 µM unless noted.
Take `Fc1ccc(Nc2nc(NCCNc3ccnc4cc(Cl)ccc34)nc(N3CCOCC3)n2)cc1`: the growth was 34.9%.

Consider `Cc1ccc(-c2nc(C#N)c(S(=O)(=O)n3nc(-c4ccccc4)cc3N)o2)cc1`, for which the growth was 109%. As for `CCOC(=O)c1ccc2c(c1)c1c(C)c3cccnc3c(C)c1n2C`, the growth is 22.5%. In the case of `COc1ccc(-c2nc(SCCC(C)C)nc(Nc3ccc(F)c(Cl)c3)c2C#N)cc1`, the growth is 24.1%. Next, `N[C@@H]1CCN(C(=O)c2cc3cc(Cl)c(F)c(F)c3[nH]2)C1`: 99.8%; `CC(C)(C)c1[nH]nc2c1C(c1cc3ccccc3[nH]c1=O)Nc1cc(C(=O)Nc3ccc(Cl)cc3)ccc1N2` (stereo not given): 74.1%.

Regarding `Cc1ccc(S(=O)(=O)NCCNc2nccc(-c3c(-c4cccc(N)c4)nc4sccn34)n2)cc1`, the growth was 94.7%. As to `CN(C)c1ncnc2c1ccn2C1OC(CO)C(O)C1O` (stereo not given), the growth is 45.6%. Turning to `C/C(=C\c1ccc(OCC(=O)O)c(Cl)c1Cl)[N+](=O)[O-]`, the growth was 110%. Next, `COc1ccc(/C=C/c2c(C(C)=O)c(C)nc3ccccc23)cc1`: 100%. Take `COc1ccc(Nc2nn3c(C)cc(C)nc3c2C(=O)Nc2ccc(C)cc2)c(OC)c1`: the growth is 101%. On to `Cc1[nH]c2ccc(F)cc2c1CCNC(=O)C1CCN(C(=O)c2ccccc2)C1` (stereo not given), for which the growth is 101% [25 µM]. Take `N#Cc1c(Nc2ccccc2)nc2n(c1=O)-c1ccccc1Sc1ccccc1-2`: the growth was 90.7%.

For the compound `C=C1CC2(OC1=O)C(=O)N(CCCN1C(=O)C3(CC(=C)C(=O)O3)c3ccccc31)c1ccccc12` (stereo not given), the growth was 44.3%.

Consider `C=C(C)[C@@H]1CC[C@]2(C(=O)O)CC[C@]3(C)[C@H](CC[C@@H]4[C@@]5(C)C[C@@H](CC#Cc6ccc(C(F)(F)F)cc6)[C@H](O)C(C)(C)[C@@H]5CC[C@]43C)[C@@H]12`, for which the growth is 15.1%. In the case of `CCCCCCCCC(C)OC(=O)c1nn(C(C)=O)c2ccccc12` (stereo not given), the growth is 110%. Next, `Oc1ccc2cc(Br)ccc2c1-c1c(O)ccc2cc(Br)ccc12`: 8.23% (active); `COc1ccc(-c2cn(-c3cccc(C(=O)/C=C/c4cc(OC)c(OC)c(OC)c4)c3)c(=O)[nH]2)cc1OC`: 91%. Turning to `N/C(=N\C(N)=N\c1nc2ccccc2s1)c1cccc(Br)c1`, the growth was 76.4%. In the case of `c1cc2[nH]ncc2cc1-c1nc2ccc3[nH]ncc3c2c2c1CCC2`, the growth was 31.5%. With `O=C(Nc1ccc(Cl)c(Cl)c1)NS(=O)(=O)c1cnccc1Oc1ccc(F)cc1`, the growth was 44.6%.

Regarding `Cc1ccc(C(=O)NCCCNc2nccc(-n3ccc4cccnc43)n2)cc1`, the growth was 109%. On to `CC(C)(C)n1cc(-c2ccnc(NCCCNS(=O)(=O)c3ccccc3)c2)c(-c2cccc(O)c2)n1`, for which the growth is 19.1%. Turning to `COc1ccc(C(=O)c2cc(OC)c(OC)c(OC)c2OC)cc1O`, the growth is 13.7%. Next, `C=C1C(=O)O[C@@H]2[C@@H]3O[C@@](C)(CC/C=C(\C)CCC[C@@H]2C)[C@H](O)C[C@@H]13`: 89.8%.
